From PubChem
KKLEB tox: counter-screen for CF NF-kB inhibitors: cytotoxicity; KKLEB CF airway cells viability, ATPlite luminescence, overnight; active compounds read low; cells stimulated with P. aeruginosa culture filtrate; activity change (cytotoxicity), % at 5 µM; actives 0.36% (n = 360,000); AID 602141;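 active means corrected activity change at or below -50% at 5 µM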
PPC-1+TRAIL kill: PPC-1 cancer cell killing with TRAIL present. actives 0.41% (n = 220,000). cell killing (% activity), % at 4 µM or 5 µM. PPC-1 cells + TRAIL, ATPLite viability luminescence;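 active means cell killing above 50% in the first pass at 4 µM, then a duplicate retest at 5 µM averaging 50% or more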;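 further: plate controls were cells with TRAIL plus DMSO for no effect and medium-only wells lacking cells for full effect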
iPSC survival up: enhancers of human iPSC single-cell survival. survival enhancement, % at 20 µM. AID 602274. actives 0.044% (n = 360,000). hiPSC single-cell survival, ATPlite luminescence; 100% = ROCK inhibitor wells, 0% = DMSO; in the data active means survival enhancement above about 18%;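 further: cells exposed to compounds for 16 hours before the ATP read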
HIF-2a block: blocks HIF-2a reporter activity; 786-0 RCC cells HIF-2a reporter, luciferase luminescence, overnight; inhibition, % at 18.8 µM; actives 0.72% (n = 360,000); AID 624352;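 active means inhibition of the luminescence signal of 40% or more relative to plate controls, in a single-dose primary screen at 18.75 µM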
CF NFkB block: cystic fibrosis NF-kB activation inhibition; KKLEB NF-kB-GFP reporter, PAF-induced, GFP fluorescence overnight; inhibition, % at 5 µM; actives 0.86% (n = 360,000); AID 588850;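 active means at least 50% inhibition at 5 µM, scaled per plate between neutral and stimulator controls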;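 further: PAF is a Pseudomonas aeruginosa culture filtrate used as stimulus; plate controls were PAF-stimulated DMSO wells for no effect and unstimulated DMSO wells for full effect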
C8 TRAIL sens: caspase-8 TRAIL sensitization | NB7+C8 cells + TRAIL, ATPlite viability luminescence | inhibition (viability loss, TRAIL sensitization), % at 10 µM | actives 1% (n = 360,000);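 active means compounds causing at least 50% loss of cell viability in the single-dose screen, relative to plate controls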
The depositor's hits bear a star; / = not tested or not shown. Shown are actives, neighbours in structure and some others; about 2.2% of the full set was active somewhere.

SMILES	KKLEB tox	PPC-1+TRAIL kill	iPSC survival up	HIF-2a block	CF NFkB block	C8 TRAIL sens
CC(C)n1nnnc1SCC(=O)N(C)C1CCS(=O)(=O)C1 (centres undefined)	2.0	/	8.2	10.4	-14.1	-10.9
Nc1nc(SCc2ccccc2)c2[nH]cnc2n1	-21.5	/	0.2	-36.8	22.1	-7.3
COc1ccccc1C(=O)Nc1ccc(N2CCCCC2)cc1	-10.8	36.2	-1.4	-202.1	0.0	57.5*
CCCCCCCC(=O)NNC(=O)Cc1ccccc1	8.1	17.7	-1.2	-4.8	-19.0	-4.8
C#Cc1ccc(NC(=O)C2(C)CCN2C(=O)C2(c3ccccc3)CCCC2)cc1 (centres undefined)	0.8	/	0.0	15.8	18.2	85.8*
CCN1CCN(C2=C(NS(=O)(=O)c3ccccc3)C(=O)c3ccccc3C2=O)CC1	13.9	/	-0.1	-52.9	-17.2	61.4*
CCC(=O)Nc1ccc(NC(=O)c2ccco2)cc1	4.5	28.9	-1.5	-203.3	-1.2	56.6*
Cc1nnsc1C(=O)N/N=C/c1ccc2ccccc2c1O	-1.9	59.7*	-0.8	3.1	0.9	17.2
O=C(Cn1ncc2c1-c1ccccc1OC2)N1CCN(Cc2ccccc2)CC1	-4.4	-8.4	-0.8	12.5	6.3	-3.1
COCCCN=C1NN=C(c2cc(C)n(-c3ccccc3F)c2C)CS1	-23.6	41.3	-2.9	21.0	1.8	53.3*
COc1ccc(N(Cc2cc3ccccc3[nH]c2=O)S(=O)(=O)c2ccc(OC)cc2)cc1	-10.2	/	0.8	-19.0	6.5	31.1
Cc1ccc(NC(=O)CSCC(=O)NNC(=O)c2nn(C)c(=O)c3ccccc23)cc1	-21.3	/	-0.3	7.1	20.5	3.0
CCNC(=O)C1(C)CCN(C(=O)C(c2ccccc2)c2ccccc2)C1 (centres undefined)	-1.7	/	-0.9	-1.3	12.0	-1.5
COc1ccc2c(C(=O)CCl)c[nH]c2c1	-51.7*	22.7	0.4	-32.0	73.1*	12.3
CC(C)N(Cc1nccn1C)C(=O)CC1C(=O)NCCN1Cc1ccc(F)c(F)c1 (centres undefined)	18.2	/	-0.1	-3.2	-17.5	1.8
CC1(C)N=C(N)N=C(N)N1c1ccc(OCCCOc2ccccc2)c(Cl)c1	-7.2	41.1	1.4	33.6	8.6	71.4*
CCc1c(C)sc(NC(=O)c2cc(-c3ccc(O)cc3)on2)c1C#N	-0.5	5.9	-0.9	-6.4	-0.9	0.3
CCOC(=O)c1ccc(NS(=O)(=O)c2c(C)nc3sccn3c2=O)cc1	-12.7	/	-2.2	18.0	24.3	14.2
CCOc1ncccc1C(=O)OCC(=O)Nc1ccc(-c2nc3ccc(C)cc3s2)cc1	-13.9	37.9	-3.8	-135.2	-10.3	74.5*
Cc1ccc(C(=O)Nc2ccc(S(=O)(=O)N3CCCC3)cc2)o1	5.1	/	-0.2	-0.8	6.8	-2.4
COC(=O)CSc1nc(N)c2c3c(sc2n1)C(c1ccccc1)SC(c1ccccc1)C3 (centres undefined)	13.6	17.1	-1.1	88.0*	-44.4	24.6
CCNC(=S)NNC(=O)c1cc(-c2ccc(OC)cc2)nc2ccccc12	-14.6	88.3*	-3.2	-133.0	-4.6	88.9*
Cc1cccc(N2CCN(Cc3nc(CC4CC4)no3)CC2)n1	7.9	6.4	1.0	3.9	-14.7	-0.8
OCC1OC(n2cnc3c(NCc4ccco4)ncnc32)C(O)C1O (centres undefined)	-22.0	/	-4.1	-86.8	47.7	58.8*
COc1cccc(C(=O)c2sc(NC(C)C)nc2N)c1	-2.9	13.7	-2.4	-92.8	77.7*	21.6
SMILES	KKLEB tox	PPC-1+TRAIL kill	iPSC survival up	HIF-2a block	CF NFkB block	C8 TRAIL sens
COc1ccccc1NC(=O)CSc1ccc(-c2ccc(-n3ccnc3)cc2)nn1	-9.0	/	-0.2	-72.3	11.7	51.2*
CN(C)c1ccc(N=Nc2nc3ccccc3n2C)cc1	-82.3*	5.4	-0.7	16.9	-18.9	95.0*
COc1ccc(C(=O)C(CCCCC(CN(C)C)C(=O)c2ccc(OC)cc2)CN(C)C)cc1 (centres undefined)	1.0	36.7	-2.5	15.3	4.1	-8.8
O=C(Nc1nc(-c2cccs2)cs1)c1ccc([N+](=O)[O-])o1	-12.8	/	0.0	-10.4	75.5*	46.2
O=C(NC(=O)c1ccccc1)Nc1ccccn1	-21.5	/	-0.4	75.2*	12.0	88.8*
COc1ccc(N=[N+]([O-])c2ccc(OC)cc2)cc1	-16.2	/	-5.6	-82.1	-17.5	66.9*
COc1ccc(S(=O)(=O)N2CCOC2CNC(=O)C(=O)NCCCN2CCOCC2)cc1C (centres undefined)	-5.9	/	0.4	18.4	8.6	13.8
O=C1C(=Cc2ccc(Cl)cc2)Cc2ccccc21	/	/	-2.8	-197.0	/	15.8
COc1cccc(N2CCN(c3ncnc4c3cnn4-c3ccc(C)cc3C)CC2)c1	-82.9*	20.6	-1.3	-121.7	80.3*	92.8*
COc1cc(OC)c(OC)cc1/C=C/c1cc(C(=O)O)c2ccccc2n1	0.8	4.6	1.0	5.6	-5.8	22.1
C=CC(=O)N1C/C(=C/c2ccc(Cl)cc2)C(=O)/C(=C\c2ccc(Cl)cc2)C1	-97.3*	/	3.6	83.5*	87.3*	92.6*
CCN(C(=O)COC(=O)c1nc(Cl)ccc1Cl)c1c(N)n(Cc2ccccc2)c(=O)[nH]c1=O	0.3	/	-0.4	12.7	8.8	9.6
Cc1nc(-c2coc3cc(O)c(C)cc3c2=O)cs1	0.4	12.5	-3.5	-120.8	-13.0	60.2*
O=C(Nc1sc2c(c1C(=O)O)CCCC2)c1cccc(Cl)c1	-3.7	/	-0.4	-291.9	11.4	1.1
Cc1cc(C(=O)NC2CC(C)(C)Cc3c2cnn3-c2ccccc2)n(C)n1 (centres undefined)	1.0	/	-0.7	18.2	17.9	-4.8
O=c1cc(CCl)[nH]c2nc3ccccc3n12	14.7	-7.4	1.3	-8.9	-11.3	-1.4
N#Cc1c(N)n(-c2ccc(N)cc2)c2nc3ccccc3nc12	-17.4	19.3	-0.4	19.8	10.5	-3.1
CC(C)(C)c1ccc(C(=O)N2CCCN(c3ccc([N+](=O)[O-])cn3)CC2)cc1	8.5	9.3	0.1	20.6	-0.5	25.6
Cc1ccccc1CS(=O)(=O)c1nnc([C@H](Cc2ccccc2)NC(=O)OC(C)(C)C)o1	-23.5	23.8	-1.9	21.5	71.5*	2.8
O=C(N[C@@H]1C[C@H]2CC[C@@H]1C2)c1ccco1	7.6	/	1.4	18.7	-4.5	-0.7
CCN(CC)S(=O)(=O)c1ccc(Cl)c(C(=O)Nc2cc(C)nn2-c2ccccc2)c1	-2.6	50.9*	1.4	14.1	2.4	20.3
COc1ccc(C2NN=C(c3ccc(C)cc3)S2)cc1 (centres undefined)	-14.7	/	-0.5	-289.0	-19.3	49.7*
